Measurements as given in PubChem BioAssay (Tox21).
Inconclusive results are not listed. Activity calls are given as the source filed them. Unless noted, calls come from the whole dose curve; as a rule, active = well fitted curve in the direction sought with a large enough effect in the repeat runs; inconclusive = weak or mixed curves; inactive = no such curve, though single readings can be large; an effect the other way counts as inactive or inconclusive.

What was measured:
[1] = qHTS assay to identify small molecule agonists of the peroxisome proliferator-activated receptor delta (PPARd) signaling pathway - cell viability counter screen (AID 743211); note: nearly all actives have a fitted effect of over 55% in size; note: potency is the fitted concentration of half-maximal effect
Procedure, shortened: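 qHTS cell viability: PPARd-bla HEK293H; 17 h cpd, 37C; CellTiter-Glo, luminescence at 30 min RT.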

[2] = target: Peroxisome proliferator-activated receptor delta (Homo sapiens) (UniProt Q03181); experiment: qHTS assay to identify small molecule agonists of the peroxisome proliferator-activated receptor delta (PPARd) signaling pathway (AID 743212; calls by dose curve; note: % is set by controls: 0 for no effect and ±100 for the full control effect)
Sequence of Peroxisome proliferator-activated receptor delta (Homo sapiens) (Q03181 whole entry, looked up): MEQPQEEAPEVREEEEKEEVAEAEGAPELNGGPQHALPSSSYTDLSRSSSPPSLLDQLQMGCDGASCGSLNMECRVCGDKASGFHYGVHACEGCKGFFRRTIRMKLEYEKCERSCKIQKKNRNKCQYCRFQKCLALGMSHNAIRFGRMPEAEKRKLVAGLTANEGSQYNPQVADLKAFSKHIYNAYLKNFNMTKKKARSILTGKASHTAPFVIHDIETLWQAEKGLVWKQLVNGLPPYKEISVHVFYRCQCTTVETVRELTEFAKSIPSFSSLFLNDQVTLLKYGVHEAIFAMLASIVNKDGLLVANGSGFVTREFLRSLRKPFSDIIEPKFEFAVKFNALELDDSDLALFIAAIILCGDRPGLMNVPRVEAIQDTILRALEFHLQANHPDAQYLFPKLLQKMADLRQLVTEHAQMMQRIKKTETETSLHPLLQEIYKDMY
Procedure, shortened: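 Quantitative high-throughput agonist screen in a HEK293H beta-lactamase reporter line under UAS control. Compounds in DMSO, at 37 C. Fluorescence read after 2 h with FRET substrate at room temperature.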

[3] = qHTS assay to identify small molecule antagonists of the peroxisome proliferator-activated receptor delta (PPARd) signaling pathway - cell viability counter screen (AID 743213); note: nearly all actives have a fitted effect of over 50% in size; note: potency is the fitted concentration of half-maximal effect
Procedure, shortened: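 Agonist-stimulated (L165041, 300 nM final) HEK293H PPARd UAS-bla cells are exposed to compounds for 17 h at 37 C, and ATP-based luminescence (CellTiter-Glo) from the same wells reports cytotoxicity.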

[4] = target: Peroxisome proliferator-activated receptor delta (Homo sapiens) (UniProt Q03181); experiment: qHTS assay to identify small molecule antagonists of the peroxisome proliferator-activated receptor delta (PPARd) signaling pathway (AID 743215; active = well fitted inhibition curve with a large enough effect in the signal ratio in the repeat runs, not every such curve was filed as active; the % refers to the signal ratio; note: series mostly up to about 62 µM; % is set by controls: 0 for no effect and ±100 for the full control effect)
Procedure, shortened: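 Antagonist-mode beta-lactamase reporter screen: HEK293H cells with UAS-bla under PPARd control, stimulated by 300 nM L165041 (final) alongside test compound for 17 h at 37 C, then FRET fluorescence after 2 h substrate incubation.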

[5] = qHTS assay to identify small molecule agonists of the farnesoid-X-receptor (FXR) signaling pathway - cell viability counter screen (AID 743218); note: nearly all actives have a fitted effect of over 45% in size; note: potency is the fitted concentration of half-maximal effect
Procedure, shortened: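 In GeneBLAzer FXR-UAS-bla HEK 293T cells, compounds act for 16 h at 37 C. Cell viability is then scored in the reporter wells by CellTiter-Glo, 30 min at RT, luminescence.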

[6] = qHTS assay to identify small molecule antagonists of the farnesoid-X-receptor (FXR) signaling pathway - cell viability counter screen (AID 743221; active = well fitted cell-killing curve with a large enough effect in the repeat runs, not every such curve was filed as active; note: nearly all actives have a fitted effect of over 50% in size; note: potency is the fitted concentration of half-maximal effect)
Procedure, shortened: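 After a 5 h settling period, FXR-bla HEK 293T cells receive compound and chenodeoxycholic acid (50 uM final) and incubate 16 h at 37 C; CellTiter-Glo luminescence, read after 30 min at room temperature, reports cell viability.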

[7] = target: Vitamin D3 receptor (Homo sapiens) (UniProt P11473); experiment: qHTS assay to identify small molecule agonists of the vitamin D receptor (VDR) signaling pathway (AID 743222; calls by dose curve; note: % is set by controls: 0 for no effect and ±100 for the full control effect)
Sequence of Vitamin D3 receptor (Homo sapiens) (P11473 whole entry, looked up): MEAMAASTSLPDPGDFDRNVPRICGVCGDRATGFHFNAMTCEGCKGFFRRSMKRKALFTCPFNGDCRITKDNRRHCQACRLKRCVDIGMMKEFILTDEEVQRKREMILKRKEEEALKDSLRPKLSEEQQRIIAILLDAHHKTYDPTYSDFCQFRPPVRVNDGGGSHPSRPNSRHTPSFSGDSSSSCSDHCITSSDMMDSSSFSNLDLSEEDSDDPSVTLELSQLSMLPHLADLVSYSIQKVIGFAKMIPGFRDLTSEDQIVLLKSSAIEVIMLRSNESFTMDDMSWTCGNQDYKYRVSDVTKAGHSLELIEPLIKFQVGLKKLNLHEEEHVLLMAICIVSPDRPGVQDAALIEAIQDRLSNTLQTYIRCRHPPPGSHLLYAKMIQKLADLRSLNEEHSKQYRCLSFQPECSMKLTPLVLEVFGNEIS
Procedure, shortened: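 Agonist activity measured in VDR-bla reporter cells. Exposure 16 h, 37C, 5% CO2; detection by B/G FRET substrate, 2 h RT.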

[8] = target: Vitamin D3 receptor (Homo sapiens) (UniProt P11473); experiment: qHTS assay to identify small molecule antagonists of the vitamin D receptor (VDR) signaling pathway (AID 743223; active = well fitted inhibition curve with a large enough effect in the signal ratio in the repeat runs, not every such curve was filed as active; the % refers to the signal ratio; note: % is set by controls: 0 for no effect and ±100 for the full control effect)
Procedure, shortened: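 Reporter line VDR-bla; stimulus 1alpha,25-(OH)2 vitamin D3, 3 nM final; compound co-addition, 16 h 37C/5% CO2; LiveBLAzer B/G substrate 2 h RT; fluorescence intensity.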

[9] = qHTS assay to identify small molecule agonists of the vitamin D receptor (VDR) signaling pathway - cell viability counter screen (AID 743224); note: series mostly up to about 63 µM; % is set by controls: 0 for no effect and ±100 for the full control effect; nearly all actives have a fitted effect of over 50% in size
Procedure, shortened: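 VDR-bla cell line, quantitative HTS format; 16 h compound incubation (37C, 5% CO2); ATP-based CellTiter-Glo luminescence measured in the reporter assay wells.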

[10] = qHTS assay to identify small molecule antagonists of the vitamin D receptor (VDR) signaling pathway - cell viability counter screen (AID 743225); note: nearly all actives have a fitted effect of over 50% in size; note: potency is the fitted concentration of half-maximal effect
Procedure, shortened: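 Parallel cytotoxicity test: VDR-UAS-bla HEK 293T, 3 nM (final) 1-alpha,25-dihydroxyvitamin D3 with test compound, 16 h, 37C. Endpoint is CellTiter-Glo luminescence in the same wells.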

[11] = qHTS assay to identify small molecule agonists of the NFkB signaling pathway - cell viability counter screen (AID 1159515; calls by dose curve; note: nearly all actives have a fitted effect of over 55% in size; note: potency is the fitted concentration of half-maximal effect)
Procedure, shortened: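 Viability in NFkB-bla ME-180 cells was measured by CellTiter-Glo luminescence, 30 min room temperature, in wells already treated 5 hr with compounds and read for reporter FRET.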

[12] = qHTS assay to identify small molecule agonists of the endoplasmic reticulum stress response signaling pathway (AID 1159516; active = well fitted activation curve with a large enough effect in the signal ratio in the repeat runs, not every such curve was filed as active; the % refers to the signal ratio; note: % is set by controls: 0 for no effect and ±100 for the full control effect)
Procedure, shortened: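 ER stress element reporter (bla) in HeLa. 1,500 cells/well, overnight attachment; 5 hr compound; 2 hr RT substrate; dual-emission fluorescence.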

[13] = qHTS assay to identify small molecule antagonists of the retinoid-related orphan receptor gamma (ROR-gamma) signaling pathway - cell viability counter screen (AID 1159520)
Procedure, shortened: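 Tet-on ROR gamma CHO cells were given compounds for 2 hr, then doxycycline hyclate at 1 uM final, and incubated 16 hr at 37 C. Viability was measured as ATP content by CellTiter-Glo luminescence.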

[14] = target: Nuclear receptor ROR-gamma (Homo sapiens) (UniProt P51449); experiment: qHTS assay to identify small molecule antagonists of the retinoid-related orphan receptor gamma (ROR-gamma) signaling pathway (AID 1159521; note: nearly all actives have a fitted effect of over 50% in size; note: potency is the fitted concentration of half-maximal effect)
Procedure, shortened: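 Decreased RORE-driven luciferase luminescence indicates antagonism. Tet-on RORγ CHO cells received compound, then 1 uM final doxycycline 2 h later; signal read after 16 h incubation.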

[15] = qHTS assay to identify small molecule agonists of the AP-1 signaling pathway - cell viability counter screen (AID 1159525; calls by dose curve; note: nearly all actives have a fitted effect of over 55% in size)
Procedure, shortened: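 AP-1-bla ME-180 cells in Opti-MEM with 0.5% dialyzed FBS, compound exposure 5 h at 37 C in 15-point titration. Viability read in the same wells as ATP content by CellTiter-Glo luminescence, normalised to tetra-n-octylammonium bromide and DMSO controls.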

[16] = qHTS assay to identify small molecule agonists of the AP-1 signaling pathway (AID 1159526; calls by dose curve; note: % is set by controls: 0 for no effect and ±100 for the full control effect)
[17] = target: Bile acid receptor (Homo sapiens) (UniProt Q96RI1); experiment: qHTS assay to identify small molecule agonists of the farnesoid-X-receptor (FXR) signaling pathway (AID 743220; active = well fitted activation curve with a large enough effect in the signal ratio in the repeat runs, not every such curve was filed as active; the % refers to the signal ratio; note: % is set by controls: 0 for no effect and ±100 for the full control effect)
Sequence of Bile acid receptor (Homo sapiens) (Q96RI1 whole entry, looked up): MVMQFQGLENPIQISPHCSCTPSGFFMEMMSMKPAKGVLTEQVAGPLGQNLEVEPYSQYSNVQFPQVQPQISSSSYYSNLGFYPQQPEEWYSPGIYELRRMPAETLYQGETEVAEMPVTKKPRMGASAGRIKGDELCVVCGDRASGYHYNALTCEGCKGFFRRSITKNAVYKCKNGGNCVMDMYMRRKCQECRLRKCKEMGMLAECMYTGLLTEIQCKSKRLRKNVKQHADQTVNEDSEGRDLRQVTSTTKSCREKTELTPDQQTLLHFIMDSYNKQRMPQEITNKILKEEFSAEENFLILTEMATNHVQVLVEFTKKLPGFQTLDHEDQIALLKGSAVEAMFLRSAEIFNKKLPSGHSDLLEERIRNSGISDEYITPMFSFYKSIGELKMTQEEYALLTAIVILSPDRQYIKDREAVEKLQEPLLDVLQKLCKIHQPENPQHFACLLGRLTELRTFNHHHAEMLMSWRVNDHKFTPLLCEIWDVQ
Procedure, shortened: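 Beta-lactamase reporter under UAS control in GeneBLAzer FXR HEK 293T cells (5000/well) measured with LiveBLAzer FRET substrate after 2 h at room temperature. Compound exposure lasted 16 h at 37C.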

[18] = target: Bile acid receptor (Homo sapiens) (UniProt Q96RI1); experiment: qHTS assay to identify small molecule antagonists of the farnesoid-X-receptor (FXR) signaling pathway (AID 743217; active = well fitted inhibition curve with a large enough effect in the signal ratio in the repeat runs, not every such curve was filed as active; the % refers to the signal ratio; note: % is set by controls: 0 for no effect and ±100 for the full control effect)
Procedure, shortened: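 Beta-lactamase reporter under UAS control in HEK 293T cells; compound exposure 16 h at 37 °C in the presence of chenodeoxycholic acid (50 uM final); signal from B/G FRET substrate after 2 h at room temperature.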

[19] = qHTS assay to identify small molecule agonists of the endoplasmic reticulum stress response signaling pathway - cell viability counter screen (AID 1159517; calls by dose curve)
Procedure, shortened: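 Counter-screen wells were identical to the reporter wells. Cells were plated at 1,500 per well and dosed for 5 hr, then read for luminescence 30 min after CellTiter-Glo addition.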

Cc1cn([C@H]2C[C@H](F)[C@@H](CO)O2)c(=O)[nH]c1=O
inactive: Potency [1] | outcome [2] | Potency [3] | Potency [4] | Potency [5] | Potency [6] | outcome [7] | outcome [8] | Potency [9] | Potency [10] | Potency [11] | Potency [12] | Potency [13] | Potency [14] | Potency [15] | outcome [16]

CN1CCCN(C(c2ccccc2)c2ccc(Cl)cc2)CC1 (stereo not given)
active: Potency [1] 21.1 µM | Potency [3] 26.6 µM | Potency [5] 29.8 µM | Potency [6] 26.6 µM | Potency [10] 21.3 µM | Potency [11] 12 µM | Potency [14] 26.6 µM
inactive: Potency [17] | Potency [15]

Cc1cc(CCC(=O)OCCOCCOCCOC(=O)CCc2cc(C)c(O)c(C(C)(C)C)c2)cc(C(C)(C)C)c1O
inactive: Potency [3] | outcome [18] | Potency [5] | Potency [17] | Potency [6] | Potency [11] | Potency [19] | Potency [13] | Potency [14] | Potency [15] | outcome [16]

COC(=O)Nc1nc2ccc(C(=O)C3CC3)cc2[nH]1
inactive: Potency [1] | Potency [3] | Potency [4] | Potency [5] | Potency [6] | Potency [10] | Potency [11] | Potency [12] | Potency [13] | Potency [14] | Potency [15] | outcome [16]

O=C(C(=O)c1ccco1)c1ccco1
inactive: Potency [1] | outcome [2] | Potency [3] | Potency [4] | Potency [5] | Potency [6] | outcome [7] | Potency [10] | Potency [11] | Potency [12] | Potency [13] | Potency [14] | Potency [15] | outcome [16]

c1ccc(CNc2ncnc3c2ncn3C2CCCCO2)cc1 (stereo not given)
inactive: Potency [1] | outcome [2] | Potency [4] | outcome [18] | Potency [17] | Potency [6] | outcome [7] | Potency [9] | Potency [10] | Potency [11] | Potency [12] | Potency [13] | Potency [14] | Potency [15] | outcome [16]

[Cl][Nd]([Cl])[Cl]
inactive: Potency [1] | outcome [2] | Potency [3] | Potency [5] | Potency [6] | outcome [7] | Potency [10] | Potency [11] | Potency [12] | Potency [14] | Potency [15] | outcome [16]

C=C(C)C(=O)OCCC(F)(F)C(F)(F)C(F)(F)C(F)(F)C(F)(F)C(F)(F)F
inactive: Potency [1] | Potency [3] | outcome [18] | Potency [5] | Potency [17] | Potency [6] | outcome [7] | outcome [8] | Potency [11] | Potency [14] | Potency [15] | outcome [16]

CC(C)N=C=NC(C)C
inactive: Potency [1] | Potency [3] | Potency [6] | outcome [8] | Potency [9] | Potency [10] | Potency [11] | Potency [12] | Potency [13] | Potency [14] | Potency [15] | outcome [16]

CC1=CC[C@@H]2C[C@H]1C2(C)C
inactive: activity change, negative = cytotoxicity [1] -15.6% [at 13.2 µM] | activation [2] 0.18% [at 13.2 µM] | viability change, negative = cytotoxic [3] -2.53% [at 13.7 µM] | viability change, negative = cytotoxic [5] 17.4% [at 13.2 µM] | activation [7] -15.3% [at 13.4 µM] | viability change, negative = cytotoxic [10] -2.02% [at 15.1 µM] | activity, negative = cytotoxic [11] 15.3% [at 15.1 µM] | activity change, negative = cytotoxicity [19] 30.1% [at 15.1 µM] | activity, negative = cytotoxicity [13] 2.52% [at 19 µM] | activity change, negative = inhibition [14] -7.14% [at 19 µM] | viability change, negative = cytotoxic [15] 0.876% [at 15.8 µM] | activation [16] 4.37% [at 15.8 µM]
